Source: PubChem BioAssay
An excerpt weighted towards active compounds, which were near 3.2% of everything screened.
CDK5 p35 inh: inhibitors of human CDK5/p35 kinase, primary screen, biochemical, single concentration; Cyclin-dependent kinase 5 (Homo sapiens) + Cyclin-dependent kinase 5 activator 1 (Homo …; Recombinant CDK5/p35, ADP-Glo luminescence, 60 min; inhibition, % at 10 µM; 330,000 compounds, 0.01% hits;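 active means highest replicate inhibition of at least 50% and at least 75% of replicates reaching 50%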;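 further: plate controls were DMSO neutral control for no effect and GW8510 at 10 µM for full effect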
esBAF inh: Bmi1 luciferase reporter increase in mESCs, primary screen, esBAF inhibitor project, mouse ES cells, Bmi1 luciferase knock-in, single point; 24 h; 100% = twice the neutral-well signal; reporter increase, % at 12.5 µM; 350,000 compounds, 2% hits; AID 602393, 2012; in the data active means activation above about 40%;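 further: 0% = median of the plate's neutral control wells and 100% = double that signal; a rise in the Bmi1 reporter signal indicates esBAF inhibition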
SMARCA2 activ: SMARCA2 (BRM) function activators, primary screen, cell-based, luminescence, high throughput | MG213 cells, MMTV-luciferase reporter, dexamethasone, overnight | activation, % at 9.1 µM | 370,000 compounds, 1% hits; in the data active means activation above about 7.8%;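 further: 0% = vehicle wells and 100% = reference activator wells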
Dyrk1A ADPGlo: rat Dyrk1A kinase inhibitors, primary screen, biochemical, single point, plate reader. inhibition, % at 12.5 µM. ADP-Glo luminescence, NFATc1 peptide. 310,000 compounds, 0.43% hits. Dual specificity tyrosine-phosphorylation-regulated kinase 1A (Rattus norvegicus), Q63470. AID 504441, 2011; in the data active means inhibition above about 50%;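 further: plate controls were vehicle with enzyme for no effect and no enzyme for full effect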
dFosB act: activators of delta FosB homodimer, primary screen, biochemical, fluorescence polarization, TAMRA-CDK5 oligo, single point; Protein FosB (Mus musculus), P13346; purified delta FosB; percent of positive-control signal above neutral wells; activation, % at 25 µM; 340,000 compounds, 0.99% hits;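 active means mean activation above about 17%, with every replicate also reaching it, limit read from the data, passing the limit was not always enough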
Target sequence (P13346 whole entry, looked up): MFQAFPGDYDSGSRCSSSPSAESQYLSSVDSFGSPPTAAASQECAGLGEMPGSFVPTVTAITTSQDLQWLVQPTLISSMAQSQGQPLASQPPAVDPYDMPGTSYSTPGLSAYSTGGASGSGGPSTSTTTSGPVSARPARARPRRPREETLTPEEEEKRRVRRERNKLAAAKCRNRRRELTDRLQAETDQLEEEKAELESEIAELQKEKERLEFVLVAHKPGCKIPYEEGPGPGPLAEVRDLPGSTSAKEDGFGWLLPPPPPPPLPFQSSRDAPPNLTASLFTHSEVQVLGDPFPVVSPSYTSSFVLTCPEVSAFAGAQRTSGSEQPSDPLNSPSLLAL
Rtt109 Vps75: inhibitors of C. albicans Rtt109/Vps75 HAT, primary screen, biochemical, ThioGlo CoA-SH fluorescence, plate reader. 330,000 compounds, 0.16% hits. purified Rtt109/Vps75, 4 h. AID 540336, 2011. inhibition, % at 34.9 µM;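 active means inhibition of at least 50% in every replicate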
An asterisk follows results filed as active; · = no result given.

SMILES	CDK5 p35 inh	esBAF inh	SMARCA2 activ	Dyrk1A ADPGlo	dFosB act	Rtt109 Vps75
C=CCn1c(CC(=O)OC)csc1=Nc1ccc(C(C)=O)cc1	0.7	54.9*	2.1	-4.3	2.7	-2.5
O=C(C[C@H]1CC[C@H](NC(=O)c2cccnc2)[C@H](CO)O1)NCCN1CCCCC1	·	0.0	·	·	·	·
CC(C)OC(=O)N(C)c1ccc(C(O)(C(F)(F)F)C(F)(F)F)cc1	-1.3	·	-1.6	-14.2	-10.3	55.2*
Cc1nn(C)c(Sc2ccccc2N)c1[N+](=O)[O-]	0.7	3.4	1.5	-3.6	-2.8	152.8*
CCCN(C)C[C@H]1Oc2ncc(-c3cccc(C#N)c3)cc2C(=O)N([C@H](C)CO)C[C@H]1C	·	6.7	·	·	·	·
C[C@@H]1CCCCO[C@@H](CN(C)S(C)(=O)=O)[C@H](C)CN([C@@H](C)CO)C(=O)c2cc(NC(=O)CCC(F)(F)F)ccc2O1	·	-9.6	·	·	·	·
O=C(CSc1nnc(Nc2ccccc2F)s1)Nc1cccc(S(=O)(=O)N2CCCCC2)c1	0.4	42.9*	-2.2	-4.6	-10.3	-5.9
Cc1ccc(NC(=O)CNC(=O)c2sc3ccccc3c2Cl)nc1	-0.6	·	2.6	5.8	-1.3	3.5
CCN(CC1CCCO1)C(=O)c1cc(COc2cc(C)c(Cl)c(C)c2)on1 (centres undefined)	-1.6	84.1*	-0.4	-3.2	-8.5	-3.2
Cc1cc(N2CCN(C)CC2)nc2ccc(NC(=S)N3CCN(c4ccc(Cl)cc4)CC3)cc12	-0.9	-6.4	-1.1	2.4	9.6	-2.5
C[C@H]1CCCCO[C@H](CN(C)S(=O)(=O)c2cccs2)[C@@H](C)CN([C@@H](C)CO)C(=O)c2cc(NC(=O)c3ccccc3)ccc2O1	·	-1.7	·	·	·	·
CCC(=O)Nc1ccc(-c2ccc(N3CCC(C)CC3)nn2)cc1	·	48.4*	·	·	-1.2	-0.9
S=c1nccc(-c2ccc3c(c2)CCO3)[nH]1	0.3	·	-2.7	16.9	-5.3	31.2
C/C(=N/NC(=O)c1cccs1)c1cccs1	0.1	·	2.3	-5.6	4.2	-5.4
CN1C(=O)c2cc(NS(C)(=O)=O)ccc2OC[C@H]2O[C@H](CC(=O)N3CCOCC3)CC[C@@H]21	·	-6.5	·	·	·	·
Cc1ccc(/C=C/C(=O)Nc2ccc([N+](=O)[O-])cc2)o1	1.6	63.8*	4.2	-0.9	-2.7	-1.4
CC(=O)OCCCNc1cc(Sc2nc3ccccc3s2)c2nonc2c1[N+](=O)[O-]	-0.7	0.9	·	0.5	-2.9	1.8
COc1ccc(C)c2sc(N(CCN(C)C)C(=O)/C=C/c3cccs3)nc12	0.4	11.3	-1.4	2.7	78.4*	-20.9
CCOC(=O)C[N+](C)(C)CCOC1CC2CCC1(C)C2(C)C (centres undefined)	-0.8	·	-4.9	1.1	-2.2	-0.4
Cc1nnc(SCC(=O)NNC(=O)c2ccccc2)n1-c1ccccc1	-1.5	·	-4.0	4.4	-5.9	-8.5
Cc1cc(C(=O)COC(=O)c2ccc(Cl)c(S(N)(=O)=O)c2)c(C)n1C1CC1	0.9	77.8*	3.1	-1.5	-8.4	1.2
O=C1CC(SC2=NCCS2)C(=O)N1c1ccc(Cl)cc1 (centres undefined)	1.9	·	-1.2	-1.2	-7.4	11.1
O=C(Nc1ccn(-c2ccccc2)n1)c1ccccc1Br	1.8	69.4*	3.1	4.6	-2.6	-24.4
CO[C@H]1CN(C)C(=O)c2ccc(NC(=O)c3ccno3)cc2OC[C@@H](C)NC[C@@H]1C	·	-4.4	·	·	·	·
O=[N+]([O-])c1ccc(Sc2ccccc2)nc1	-0.8	-7.4	-0.5	-0.6	1.6	4.6
O=C(Nc1cccs1)Nc1ccccc1Cl	-0.7	44.1*	1.6	12.4	0.3	-1.8
Cc1ccoc1C(=O)Nc1cccc2ccccc12	-2.3	42.1*	2.2	1.1	-6.7	-5.5
